Results: PubChem BioAssay (NCI)
Compounds without any hit were thinned out: in the full panel of roughly 79,000, 15% have a hit. Values without a mark were called inactive. Active and inactive are the calls of the source. No stated cut-off is given here; in the data, active means growth inhibition above about 70%; inactive means the rest.

Experiment: NCI Yeast Anticancer Drug Screen. Data for the mgt1 strain (AID 153)
Details: S. cerevisiae mgt1 mutant growth inhibition, hits give high values
Method: Growth inhibition of yeast strains with defined genetic alterations is measured as a screen for potential anti-cancer activity. Selected strains with alterations in DNA damage repair or cell cycle control were exposed to compounds and growth inhibition was measured relative to vehicle treated controls. The strain used in this assay is mgt1

**Q.** Which growth inhibition (at 1.2 µM) does the source give for `CCCCCCCCCC/C=C\C(=O)O` here?
**A.** -36%

**Q.** What about the growth inhibition (at 3.7 µM) of the same compound?
**A.** -10%

**Q.** What about the growth inhibition (at 11.0 µM) of the same compound?
**A.** -22%

**Q.** What about the growth inhibition (at 33.0 µM) of the same compound?
**A.** -9%

**Q.** What about the growth inhibition (at 100.0 µM) of the same compound?
**A.** 98% (active)

**Q.** For `Cc1ccc(-n2cc(-c3ccc(Cl)cc3)c(C#N)c2N)cc1`, which growth inhibition (at 1.2 µM) is on record?
**A.** 1%

**Q.** What about the growth inhibition (at 3.7 µM) of the same compound?
**A.** -4%

**Q.** What about the growth inhibition (at 11.0 µM) of the same compound?
**A.** 2%

**Q.** What about the growth inhibition (at 33.0 µM) of the same compound?
**A.** -41%

**Q.** And the growth inhibition (at 100.0 µM)?
**A.** -3%

**Q.** Which growth inhibition (at 1.2 µM) does the source give for `CC(C)(Br)C(=O)/C=C/c1ccc(Cl)c(Cl)c1` here?
**A.** -4%

**Q.** What about the growth inhibition (at 3.7 µM) of the same compound?
**A.** 0%

**Q.** And the growth inhibition (at 11.0 µM)?
**A.** -1%

**Q.** And the growth inhibition (at 33.0 µM)?
**A.** 0%

**Q.** And the growth inhibition (at 100.0 µM)?
**A.** 0%

**Q.** Which growth inhibition (at 1.2 µM) does the source give for `COC(=O)C1=C(C(=O)OC)C2(C)C=CC1O2` (stereo not given) here?
**A.** -4%

**Q.** What about the growth inhibition (at 3.7 µM) of the same compound?
**A.** -9%

**Q.** What about the growth inhibition (at 11.0 µM) of the same compound?
**A.** -3%

**Q.** And the growth inhibition (at 33.0 µM)?
**A.** 32%

**Q.** What about the growth inhibition (at 100.0 µM) of the same compound?
**A.** 86% (active)

**Q.** For `Cc1ccc(S(=O)(=O)NNC(=S)Nc2cccc3ccccc23)cc1`, which growth inhibition (at 1.2 µM) is on record?
**A.** -1%

**Q.** And the growth inhibition (at 3.7 µM)?
**A.** -4%

**Q.** What about the growth inhibition (at 11.0 µM) of the same compound?
**A.** -1%

**Q.** And the growth inhibition (at 33.0 µM)?
**A.** -28%

**Q.** And the growth inhibition (at 100.0 µM)?
**A.** 1%

**Q.** With `O=[N+]([O-])C(=C(Sc1ccccc1)Sc1ccccc1)C(Cl)=C(Cl)Cl` as the compound, how does the growth inhibition (at 1.2 µM) read?
**A.** 2%

**Q.** What about the growth inhibition (at 3.7 µM) of the same compound?
**A.** 17%

**Q.** And the growth inhibition (at 11.0 µM)?
**A.** 44%

**Q.** What about the growth inhibition (at 33.0 µM) of the same compound?
**A.** 59%

**Q.** And the growth inhibition (at 100.0 µM)?
**A.** 74% (active)

**Q.** With `O=C1C=CC(=O)N1c1ccc2c(c1)Cc1cc(NC(=O)C(F)(F)F)ccc1-2` as the compound, how does the growth inhibition (at 1.2 µM) read?
**A.** 11%

**Q.** What about the growth inhibition (at 3.7 µM) of the same compound?
**A.** 20%

**Q.** And the growth inhibition (at 11.0 µM)?
**A.** 31%

**Q.** What about the growth inhibition (at 33.0 µM) of the same compound?
**A.** 57%

**Q.** And the growth inhibition (at 100.0 µM)?
**A.** 77% (active)

**Q.** Which results are given for `Cc1nn(-c2cc(Cl)ccc2[N+](=O)[O-])c(C)c1Cl`?
**A.** growth inhibition (at 1.2 µM): -2%; growth inhibition (at 3.7 µM): -2%; growth inhibition (at 11.0 µM): 4%; growth inhibition (at 33.0 µM): -8%; growth inhibition (at 100.0 µM): 7%
